Laboratory results as given in PubChem BioAssay AID504834 (National Center for Advancing Translational Sciences (NCATS), 2011).
Out of some 320,000 compounds screened, about 22,000 (6.9%) were called active. Inconclusive results (about 27%) are left out. The entries come from a sample that favours actives as a whole. Unmarked numbers belong to inactive results. The call rests on the fitted dose curve; in most records, active means well fitted inhibition curve with a large enough effect; inconclusive means small, poorly fitted or top-dose-only effect, or another doubt; inactive means no such curve, though single readings can be large or run the other way.

Test: Primary qHTS for delayed death inhibitors of the malarial parasite plastid, 96 hour incubation
Conditions: P. falciparum luciferase reporter growth; series mostly up to 28.7 µM; activity change, negative = inhibition: at the top concentration
Summary of the method: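 Cell-based qHTS: luciferase-tagged P. falciparum in erythrocytes (2% hematocrit, 0.05% parasitemia final) incubated with compounds for 96 hours, 37 C, 5% CO2; luciferase detection reagent then added and luminescence measured.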
On the % scale 0 is the no-effect control and ±100 the full control effect; potency means the concentration at half of the fitted maximal effect.

First: CC(Sc1nn(-c2ccc(Cl)cc2)c(=S)s1)C(=O)NCC1CCCO1 (centres undefined)
Second: N#Cc1cc([N+](=O)[O-])ccc1NCC1CCCO1 (centres undefined)
The “activity change, negative = inhibition” value of the first is higher: 4.28% for the first, -0.513% for the second.

Compared with `O=C(O)c1ccc2c(=O)n3c(nc2c1)/C(=C/c1ccc(Cl)c([N+](=O)[O-])c1)CC3`, `CS(=O)(=O)c1ccc2nc(NC(=O)c3ccc(N4CCCC4=O)cc3)sc2c1` is higher in “activity change, negative = inhibition” value: -21.2% for the first, 5.19% for the second.

Going from `Cc1ccc(OCCOc2cccc(/C=N/NC(N)=O)c2)cc1` to `Cc1ccc(SCCC(=O)NCc2ccccn2)cc1`, the “activity change, negative = inhibition” value falls from -1.16% to -27.1%.

Going from `O=C1CCC([N+](=O)[O-])C(c2ccccc2Br)N1` (centres undefined) to `O=C1CCC(=O)N(c2ccccc2)N1`, the “activity change, negative = inhibition” value rises from -26.5% to 11.7%.

Going from `C=CCOc1ccccc1NC(=O)CN1C(=O)CNC1=O` to `COc1ccccc1OCC(=O)Nc1ccccc1C(=O)NC1CC1`, the “activity change, negative = inhibition” value rises from 15.9% to 45.6%.

Compared with `CN(CC(=O)NCc1ccncc1)S(=O)(=O)c1ccc(Br)cc1`, `CN(C)S(=O)(=O)c1ccc(C(=O)NCCN=C2NS(=O)(=O)c3ccccc32)cc1` is higher in “activity change, negative = inhibition” value: -17.6% for the first, 34.3% for the second.

First: Cc1cc(N=Nc2ccc3ccccc3c2)ccc1O
Second: O=[N+]([O-])c1ccc(N=Cc2c(O)ccc3ccccc23)cc1
The “activity change, negative = inhibition” value of the first is higher: 85.3% for the first, 17.6% for the second.

Going from `COc1ccc(C)cc1N(CC(=O)NC(C)c1ccccc1)S(C)(=O)=O` (centres undefined) to `CCOC(=O)C(Cc1ccccc1)NC(=O)CCC(=O)c1ccc(OC)cc1` (centres undefined), the “activity change, negative = inhibition” value falls from 169% to 28.2%.

Going from `CCOC(=O)c1ccc(NC(=O)c2ccc(NC(=O)C3CCCO3)cc2)cc1` (centres undefined) to `Cc1ccc(NC(=O)CCCNC(=O)c2ccc(Cl)cc2)cc1S(=O)(=O)N1CCCCC1`, the “activity change, negative = inhibition” value rises from -3.56% to 29.9%.

Compared with `O=C(NCCc1ccccc1)C1CC1`, `O=C(CCc1ccccc1)NCc1cccnc1` is lower in “activity change, negative = inhibition” value: 24.6% for the first, 12.9% for the second.

First: CCSc1nnc(SCC(=O)NNC(=O)c2ccccc2F)s1
Second: COc1ccccc1-n1c(CNC(=O)c2ccccc2)nnc1SCC(=O)Nc1nnc(C)s1
The “activity change, negative = inhibition” value of the first is higher: 26.7% for the first, 8.45% for the second.

Compared with `Cc1cc(Cl)ccc1OCCCC(=O)NCc1ccccn1`, `CC(c1ccccn1)N(C)C(=O)c1ccc2nc(Cc3cccc(Cl)c3)oc2c1` (centres undefined) is lower in “activity change, negative = inhibition” value: -1.6% for the first, -1.98% for the second.

Going from `Cc1ccc(-c2nn(-c3ccccc3)cc2C(=O)NCCCN2CCCC2=O)cc1` to `O=C(Nc1cc2c3c(c1)CC(=O)N3CCC2)c1ccccc1F`, the “activity change, negative = inhibition” value rises from -20.1% to -13%.

Compared with `CC1(NC(=O)CCS(=O)(=O)c2ccc(Cl)cc2)CCS(=O)(=O)C1` (centres undefined), `CC(=O)c1ccc(NC(=O)CCNS(=O)(=O)c2cc(Br)cnc2N)cc1` is higher in “activity change, negative = inhibition” value: -29.7% for the first, 20.4% for the second.

Compared with `C/C(=N\NC(=O)CC(C)C)c1c(C(F)(F)F)[nH]n(-c2nc3ccccc3s2)c1=O`, `CCOC(=O)c1sc(NC(=O)COc2ncnc3ccccc23)c(C(=O)OCC)c1C` is lower in “activity change, negative = inhibition” value: 0% for the first, -21.2% for the second.

Going from `COc1ccc(CC(=O)Nc2ccc3c(c2)CCC3)cc1S(=O)(=O)N1CCOCC1` to `COc1ccc(S(=O)(=O)N2CCOCC2)c(C)c1C`, the “activity change, negative = inhibition” value rises from 0% to 3.7%.

Going from `COc1ccc(C(=O)NC(=S)N2CCNC(=O)C2CC(=O)OC(C)C)cc1` (centres undefined) to `COc1ccc(C(=O)N/N=C(\C)CC(=O)Nc2ccc(Cl)cn2)cc1`, the “activity change, negative = inhibition” value rises from 4.17% to 34.4%.

Going from `Cc1cc(C)nc(Nc2n[nH]c(-c3ccccc3N)n2)n1` to `Oc1ccccc1-c1cc(-c2ccc(Cl)cc2)n[nH]1`, the “activity change, negative = inhibition” value falls from 227% to -48.6%.

First: COC(=O)CC1=NN(c2nc(C)cc(C)n2)C(=O)C1
Second: COc1cc(OC)nc(NC(=O)CCl)n1
The “activity change, negative = inhibition” value of the first is lower: -5.91% for the first, 4.17% for the second.

First: C/C(N)=C(/C#N)C(=O)COC(=O)C1=NN(c2ccccc2)C(=O)CC1
Second: Cc1cc(C(=O)NC2CCN(Cc3ccccc3)CC2)n[nH]1
The “activity change, negative = inhibition” value of the first is lower: 30% for the first, 57.9% for the second.

Compared with `COC(=O)[C@H](Cc1ccccc1)NC(=O)Nc1ccc(OC)cc1`, `CCc1nnc(NC(=O)CSc2nnc(Cc3ccccc3)n2-c2ccc(OC)cc2)s1` is higher in “activity change, negative = inhibition” value: 26.2% for the first, 39.7% for the second.

First: O=S(=O)(Nc1cccc(Oc2ccc(Cl)cc2)n1)c1ccc(F)cc1
Second: COc1ccc(NS(=O)(=O)c2ccc(F)cc2F)cn1
The “activity change, negative = inhibition” value of the first is lower: 5.23% for the first, 36% for the second.

First: Nc1ccc(Cl)c(S(=O)(=O)Nc2ccccc2Cl)c1
Second: O=C(O)c1cc(S(=O)(=O)N(Cc2ccccc2)c2ccccc2)ccc1Cl
The “activity change, negative = inhibition” value of the first is lower: 4.92% for the first, 68.6% for the second.

Compared with `Cc1ccc(C(=O)NCCNC(=O)c2cnccn2)cc1`, `O=S(=O)(NCc1cccnc1)c1ccc(Br)s1` is lower in “activity change, negative = inhibition” value: 0.273% for the first, -3.44% for the second.

Going from `O=C(O)CCCC(=O)N1N=C(c2ccco2)CC1c1ccco1` (centres undefined) to `CCc1nn(CC(=O)N2CCN(c3cc(C)ccc3C)CC2)c(=O)c2cc3occc3n12`, the “activity change, negative = inhibition” value rises from -25.2% to -0.478%.

Compared with `COc1cccc(-c2noc(C3CCCN(C(=O)c4ccc(F)cc4)C3)n2)c1` (centres undefined), `COc1ccc(OCC(=O)Nc2ccc(N3CCC(C)CC3)cc2)cc1` is lower in “activity change, negative = inhibition” value: 84% for the first, 15.5% for the second.

First: CC(NC(=O)C(C)(C)C)C(c1cccs1)N1CCN(Cc2ccccc2)CC1 (centres undefined)
Second: CNCC(O)CN1CCN(c2ccccc2OC)CC1 (centres undefined)
The “activity change, negative = inhibition” value of the first is lower: -2.32% for the first, 23.6% for the second.

Compared with `CCOC(=O)c1c(NC(=O)CSc2nnc(Cc3csc(N)n3)n2C)sc(C)c1C`, `CCCC1C(=O)N2C(N(C)C)=Nc3ccc(C)cc3N2C1=O` (centres undefined) is lower in “activity change, negative = inhibition” value: 18.3% for the first, 12.4% for the second.

Going from `O=C(Cc1c(Cl)cccc1Cl)NC1CC1` to `CC(Oc1ccc(Br)cc1)C(=O)NC1CCCCCC1` (centres undefined), the “activity change, negative = inhibition” value rises from 0.175% to 52.7%.

Compared with `COC(=O)c1ccc(COc2ccc(C#N)cc2)o1`, `CCOc1ccccc1CN1CCN(C2CCC2)CC1CCO` (centres undefined) is higher in “activity change, negative = inhibition” value: -24.3% for the first, -8.22% for the second.

With `Cc1cc(F)ccc1N1CCC(N2CCN(C)C(CCO)C2)CC1` (centres undefined) the “activity change, negative = inhibition” value was 0%.

For `Oc1ccc(N=Cc2c(O)ccc3ccccc23)cc1`, the Potency was 6.57 µM (active).
In the case of `O=C(NCCc1ccccc1)C1CCC(Cn2c(=O)c3ccccc3n(Cc3cccnc3)c2=O)CC1` (centres undefined), the Potency is reported as 6.57 µM (active).
For `CC(C)Cn1c(=O)c2ccccc2n2c(CCC(=O)NCc3ccccn3)nnc12`, the Potency was 13.1 µM (active).
In the case of `COc1ccc(/C=C/C(=O)Nc2ccc(C)cc2)cc1S(=O)(=O)N1CCOCC1`, the Potency is reported as 11.7 µM (active).
With `COC(=O)CC1=NN(c2ccccc2)C(=O)C1` the Potency was 5.22 µM (active).
With `COc1cc([C@H](Cc2ccccc2)NC(C)=O)oc(=O)c1` the Potency was 2.94 µM (active).
With `Cc1cccc(NS(=O)(=O)c2cc(Cl)ccc2Cl)n1` the Potency was 2.94 µM (active).
For `O=S(=O)([N-]c1nc2ccccc2nc1-[n+]1ccc(Cc2ccccc2)cc1)c1ccc(Br)s1`, the Potency was 13.1 µM (active).
In the case of `COc1cc(OC)nc(S(C)(=O)=O)n1`, the Potency is reported as 11.7 µM (active).
In the case of `CCOC(=O)c1sc(NC(=O)CSc2nc3c(c(=O)n2-c2ccccc2)SCC3)c(C(=O)OCC)c1C`, the Potency is reported as 3.7 µM (active).
For `CCc1nnc(NC(=O)CSc2nc3c(c(=O)n2-c2ccccc2OC)SCC3)s1`, the Potency was 8.28 µM (active).
In the case of `COc1ccccc1N1CCC(N2CCN(CC(C)(C)C)C(CCO)C2)CC1` (centres undefined), the Potency is reported as 0.465 µM (active).
In the case of `COc1ccc(N2CCC(N3CCN(C)C(CCO)C3)CC2)cc1` (centres undefined), the Potency is reported as 14.7 µM (active).
